# Measurements from ChEMBL document CHEMBL2218924, “A broad activity screen in support of a chemogenomic map for kinase signalling research and drug discovery” (Biochem J, 2013).
# Key:
# [1] = target: T1, Serine/threonine-protein kinase 17A (Homo sapiens) (UniProt Q9UEE5); settings: at 10 µM
# T1 sequence (whole entry): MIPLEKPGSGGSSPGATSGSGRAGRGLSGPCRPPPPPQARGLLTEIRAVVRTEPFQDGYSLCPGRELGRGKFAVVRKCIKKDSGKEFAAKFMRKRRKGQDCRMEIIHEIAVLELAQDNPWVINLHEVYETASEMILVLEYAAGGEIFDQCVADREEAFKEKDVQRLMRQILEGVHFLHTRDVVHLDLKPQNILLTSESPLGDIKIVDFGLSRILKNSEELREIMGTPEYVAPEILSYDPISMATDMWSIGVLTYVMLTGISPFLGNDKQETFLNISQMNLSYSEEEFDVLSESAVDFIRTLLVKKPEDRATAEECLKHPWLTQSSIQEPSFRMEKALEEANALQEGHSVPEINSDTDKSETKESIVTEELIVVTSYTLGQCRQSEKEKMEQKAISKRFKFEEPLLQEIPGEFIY
# [2] = target: T2, Dual specificity tyrosine-phosphorylation-regulated kinase 2 (Homo sapiens) (UniProt Q92630); settings: at 1 µM
# T2 sequence (whole entry): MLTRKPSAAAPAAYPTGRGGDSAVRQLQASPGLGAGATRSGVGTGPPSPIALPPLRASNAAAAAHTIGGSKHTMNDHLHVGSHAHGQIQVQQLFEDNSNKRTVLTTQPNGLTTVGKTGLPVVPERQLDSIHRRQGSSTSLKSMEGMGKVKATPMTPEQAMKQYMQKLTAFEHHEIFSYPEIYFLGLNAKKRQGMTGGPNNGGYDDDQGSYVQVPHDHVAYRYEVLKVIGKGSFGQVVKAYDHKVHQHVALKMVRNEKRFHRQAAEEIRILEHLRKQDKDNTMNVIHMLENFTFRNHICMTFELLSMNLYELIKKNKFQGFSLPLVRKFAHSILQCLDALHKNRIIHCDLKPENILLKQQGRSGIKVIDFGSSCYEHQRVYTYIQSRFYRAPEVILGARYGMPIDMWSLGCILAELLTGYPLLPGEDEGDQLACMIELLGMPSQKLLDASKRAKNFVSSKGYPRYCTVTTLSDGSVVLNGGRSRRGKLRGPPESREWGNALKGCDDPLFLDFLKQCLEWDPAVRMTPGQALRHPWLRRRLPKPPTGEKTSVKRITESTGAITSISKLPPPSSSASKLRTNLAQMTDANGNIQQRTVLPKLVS
# [3] = target: T2, Dual specificity tyrosine-phosphorylation-regulated kinase 2 (Homo sapiens); settings: at 10 µM
# [4] = target: T3, Ephrin type-A receptor 1 (Homo sapiens) (UniProt P21709); settings: at 1 µM
# T3 sequence (whole entry): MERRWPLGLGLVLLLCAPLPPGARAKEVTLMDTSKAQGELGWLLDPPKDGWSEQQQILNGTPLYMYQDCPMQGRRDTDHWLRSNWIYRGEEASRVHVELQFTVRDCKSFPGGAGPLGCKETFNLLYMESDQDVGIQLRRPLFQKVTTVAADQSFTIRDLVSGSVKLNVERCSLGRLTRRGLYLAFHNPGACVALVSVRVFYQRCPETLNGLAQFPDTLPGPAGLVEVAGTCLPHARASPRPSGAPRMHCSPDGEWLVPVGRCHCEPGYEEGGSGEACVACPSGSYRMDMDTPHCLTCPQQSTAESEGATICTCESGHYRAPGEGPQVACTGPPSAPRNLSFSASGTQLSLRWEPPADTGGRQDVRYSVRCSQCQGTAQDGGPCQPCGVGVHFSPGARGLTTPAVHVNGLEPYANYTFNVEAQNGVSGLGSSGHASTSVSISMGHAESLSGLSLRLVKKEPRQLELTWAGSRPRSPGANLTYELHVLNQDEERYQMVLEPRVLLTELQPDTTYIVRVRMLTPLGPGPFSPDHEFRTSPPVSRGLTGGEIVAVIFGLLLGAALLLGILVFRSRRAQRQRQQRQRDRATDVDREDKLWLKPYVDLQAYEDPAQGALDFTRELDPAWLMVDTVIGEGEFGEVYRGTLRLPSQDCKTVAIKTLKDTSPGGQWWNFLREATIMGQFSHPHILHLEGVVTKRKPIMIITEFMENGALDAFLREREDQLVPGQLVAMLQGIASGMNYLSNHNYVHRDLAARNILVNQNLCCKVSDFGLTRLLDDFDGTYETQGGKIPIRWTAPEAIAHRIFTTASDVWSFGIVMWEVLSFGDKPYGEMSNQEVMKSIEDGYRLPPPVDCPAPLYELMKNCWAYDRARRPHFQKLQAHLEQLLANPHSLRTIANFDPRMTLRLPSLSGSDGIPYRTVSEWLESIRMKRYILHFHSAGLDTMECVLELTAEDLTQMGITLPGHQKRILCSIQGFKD
# [5] = target: T3, Ephrin type-A receptor 1 (Homo sapiens); settings: at 10 µM
# [6] = target: Ephrin type-A receptor 2 (Homo sapiens) (UniProt P29317); settings: at 1 µM
# [7] = target: Ephrin type-A receptor 2 (Homo sapiens) (UniProt P29317); settings: at 10 µM
# [8] = target: T4, Ephrin type-A receptor 3 (Homo sapiens) (UniProt P29320); settings: at 1 µM
# T4 sequence (whole entry): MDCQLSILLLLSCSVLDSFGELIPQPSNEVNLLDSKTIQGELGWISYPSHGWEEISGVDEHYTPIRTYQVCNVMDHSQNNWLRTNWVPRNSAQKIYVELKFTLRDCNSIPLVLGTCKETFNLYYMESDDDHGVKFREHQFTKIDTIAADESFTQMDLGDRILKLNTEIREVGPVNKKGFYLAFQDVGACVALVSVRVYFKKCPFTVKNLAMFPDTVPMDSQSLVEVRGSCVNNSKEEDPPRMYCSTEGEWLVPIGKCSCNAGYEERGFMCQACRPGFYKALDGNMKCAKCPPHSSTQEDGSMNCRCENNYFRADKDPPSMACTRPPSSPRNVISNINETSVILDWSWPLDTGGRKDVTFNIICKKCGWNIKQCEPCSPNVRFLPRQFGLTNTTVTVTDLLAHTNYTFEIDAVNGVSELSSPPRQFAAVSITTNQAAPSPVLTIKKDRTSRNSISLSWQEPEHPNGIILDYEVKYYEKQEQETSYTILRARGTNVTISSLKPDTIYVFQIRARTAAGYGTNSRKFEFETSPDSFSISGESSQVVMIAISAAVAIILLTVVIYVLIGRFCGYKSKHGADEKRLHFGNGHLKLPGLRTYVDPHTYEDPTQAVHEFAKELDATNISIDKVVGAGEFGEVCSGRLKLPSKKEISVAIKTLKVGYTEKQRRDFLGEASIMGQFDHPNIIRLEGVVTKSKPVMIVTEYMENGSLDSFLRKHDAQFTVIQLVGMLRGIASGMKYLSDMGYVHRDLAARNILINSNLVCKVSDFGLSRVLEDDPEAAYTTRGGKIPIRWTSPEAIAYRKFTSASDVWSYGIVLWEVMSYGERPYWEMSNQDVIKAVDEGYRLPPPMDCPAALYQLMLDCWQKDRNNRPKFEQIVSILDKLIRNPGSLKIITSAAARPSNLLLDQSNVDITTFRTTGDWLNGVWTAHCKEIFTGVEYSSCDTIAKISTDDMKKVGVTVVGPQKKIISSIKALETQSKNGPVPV
# [9] = target: T4, Ephrin type-A receptor 3 (Homo sapiens); settings: at 10 µM
# [10] = target: Ephrin type-A receptor 4 (Homo sapiens) (UniProt P54764); settings: at 1 µM
# [11] = target: Ephrin type-A receptor 4 (Homo sapiens) (UniProt P54764); settings: at 10 µM
# [12] = target: Ephrin type-A receptor 5 (Homo sapiens) (UniProt P54756); settings: at 1 µM
# [13] = target: Ephrin type-A receptor 5 (Homo sapiens) (UniProt P54756); settings: at 10 µM
# [14] = target: Ephrin type-A receptor 7 (Homo sapiens) (UniProt Q15375); settings: at 1 µM
# [15] = target: Ephrin type-A receptor 7 (Homo sapiens) (UniProt Q15375); settings: at 10 µM
# [16] = target: T5, Ephrin type-A receptor 8 (Homo sapiens) (UniProt P29322); settings: at 1 µM
# T5 sequence (whole entry): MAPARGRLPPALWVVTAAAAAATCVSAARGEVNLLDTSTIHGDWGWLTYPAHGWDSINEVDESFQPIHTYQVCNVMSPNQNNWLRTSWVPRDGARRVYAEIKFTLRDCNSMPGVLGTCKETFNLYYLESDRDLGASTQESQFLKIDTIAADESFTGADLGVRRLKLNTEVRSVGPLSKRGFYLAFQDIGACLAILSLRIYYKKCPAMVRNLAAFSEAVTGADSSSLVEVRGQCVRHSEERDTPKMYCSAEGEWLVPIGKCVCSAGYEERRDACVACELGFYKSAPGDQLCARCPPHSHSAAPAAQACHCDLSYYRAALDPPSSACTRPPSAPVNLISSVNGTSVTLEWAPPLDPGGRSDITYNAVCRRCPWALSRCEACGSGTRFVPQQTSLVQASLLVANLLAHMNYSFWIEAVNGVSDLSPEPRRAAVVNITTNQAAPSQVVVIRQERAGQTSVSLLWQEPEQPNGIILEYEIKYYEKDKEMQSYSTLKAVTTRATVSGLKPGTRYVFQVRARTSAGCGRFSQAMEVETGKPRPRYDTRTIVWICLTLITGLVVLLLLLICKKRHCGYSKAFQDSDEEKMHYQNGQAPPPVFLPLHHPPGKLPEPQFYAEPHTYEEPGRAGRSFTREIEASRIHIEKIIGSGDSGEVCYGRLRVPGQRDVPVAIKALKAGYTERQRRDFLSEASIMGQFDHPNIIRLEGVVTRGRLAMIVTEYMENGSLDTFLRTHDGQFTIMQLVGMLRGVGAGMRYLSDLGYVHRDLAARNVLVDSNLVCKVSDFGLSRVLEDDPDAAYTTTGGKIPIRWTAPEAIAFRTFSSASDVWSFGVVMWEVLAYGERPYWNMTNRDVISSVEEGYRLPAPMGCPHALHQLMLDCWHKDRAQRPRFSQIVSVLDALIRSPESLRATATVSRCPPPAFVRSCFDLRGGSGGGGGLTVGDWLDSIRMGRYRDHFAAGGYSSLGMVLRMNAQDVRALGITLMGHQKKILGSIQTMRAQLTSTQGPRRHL
# [17] = target: T5, Ephrin type-A receptor 8 (Homo sapiens); settings: at 10 µM
# [18] = target: T6, Ephrin type-B receptor 1 (Homo sapiens) (UniProt P54762); settings: at 1 µM
# T6 sequence (whole entry): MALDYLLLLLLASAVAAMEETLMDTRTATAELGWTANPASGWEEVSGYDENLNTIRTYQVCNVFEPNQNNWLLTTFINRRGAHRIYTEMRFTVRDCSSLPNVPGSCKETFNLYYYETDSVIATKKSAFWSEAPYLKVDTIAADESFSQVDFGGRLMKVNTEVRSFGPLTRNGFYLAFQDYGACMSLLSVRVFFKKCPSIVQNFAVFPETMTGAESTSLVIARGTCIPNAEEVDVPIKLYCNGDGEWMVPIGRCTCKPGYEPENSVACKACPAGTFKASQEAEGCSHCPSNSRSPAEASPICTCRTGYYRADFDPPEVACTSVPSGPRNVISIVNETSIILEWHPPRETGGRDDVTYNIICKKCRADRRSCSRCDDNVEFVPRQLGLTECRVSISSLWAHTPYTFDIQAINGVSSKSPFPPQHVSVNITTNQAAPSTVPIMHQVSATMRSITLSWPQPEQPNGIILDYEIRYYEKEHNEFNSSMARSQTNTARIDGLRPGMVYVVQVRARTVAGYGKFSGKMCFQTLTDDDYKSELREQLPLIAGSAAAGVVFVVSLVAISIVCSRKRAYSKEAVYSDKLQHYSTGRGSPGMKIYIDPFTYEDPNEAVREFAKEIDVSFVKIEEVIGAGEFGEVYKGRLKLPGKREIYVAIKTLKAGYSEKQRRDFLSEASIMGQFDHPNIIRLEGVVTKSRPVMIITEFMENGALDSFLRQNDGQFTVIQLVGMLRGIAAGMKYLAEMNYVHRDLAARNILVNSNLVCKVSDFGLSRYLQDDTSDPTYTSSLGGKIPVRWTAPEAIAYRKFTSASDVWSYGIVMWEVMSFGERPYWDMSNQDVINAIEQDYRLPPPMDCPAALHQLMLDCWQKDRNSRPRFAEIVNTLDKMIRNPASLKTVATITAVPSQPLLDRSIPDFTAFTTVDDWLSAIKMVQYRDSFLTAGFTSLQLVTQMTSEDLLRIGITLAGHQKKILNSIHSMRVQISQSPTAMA
# Ephrin type-A receptor 5 (Homo sapiens), sequence (P54756 whole entry): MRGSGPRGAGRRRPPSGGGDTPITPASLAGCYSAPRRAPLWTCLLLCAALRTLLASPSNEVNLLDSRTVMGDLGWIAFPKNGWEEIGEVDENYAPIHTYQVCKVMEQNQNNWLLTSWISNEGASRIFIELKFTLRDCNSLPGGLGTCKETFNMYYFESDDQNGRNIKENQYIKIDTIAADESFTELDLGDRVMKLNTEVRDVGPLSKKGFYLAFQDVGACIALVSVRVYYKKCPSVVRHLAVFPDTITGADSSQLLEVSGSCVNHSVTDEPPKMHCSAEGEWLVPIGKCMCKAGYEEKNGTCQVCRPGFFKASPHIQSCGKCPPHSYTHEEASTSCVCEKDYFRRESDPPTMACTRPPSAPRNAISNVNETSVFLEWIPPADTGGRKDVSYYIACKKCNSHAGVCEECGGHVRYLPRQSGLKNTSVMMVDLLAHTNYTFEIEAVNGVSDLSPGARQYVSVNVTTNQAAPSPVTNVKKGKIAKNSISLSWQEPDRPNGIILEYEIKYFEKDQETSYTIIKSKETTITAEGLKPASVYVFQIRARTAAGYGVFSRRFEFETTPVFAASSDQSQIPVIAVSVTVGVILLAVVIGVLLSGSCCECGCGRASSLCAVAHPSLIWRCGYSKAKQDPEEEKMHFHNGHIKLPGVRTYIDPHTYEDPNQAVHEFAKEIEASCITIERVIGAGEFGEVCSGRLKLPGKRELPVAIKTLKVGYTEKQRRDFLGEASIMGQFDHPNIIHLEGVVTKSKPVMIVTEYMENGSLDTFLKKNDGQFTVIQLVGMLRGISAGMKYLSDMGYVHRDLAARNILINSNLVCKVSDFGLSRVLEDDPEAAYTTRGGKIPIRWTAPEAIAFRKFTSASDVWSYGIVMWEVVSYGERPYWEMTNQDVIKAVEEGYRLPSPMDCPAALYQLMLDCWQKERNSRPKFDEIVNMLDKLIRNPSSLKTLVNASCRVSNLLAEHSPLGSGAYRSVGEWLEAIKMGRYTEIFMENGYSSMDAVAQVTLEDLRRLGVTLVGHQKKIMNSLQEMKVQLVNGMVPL
# Ephrin type-A receptor 7 (Homo sapiens), sequence (Q15375 28-998 limits assumed): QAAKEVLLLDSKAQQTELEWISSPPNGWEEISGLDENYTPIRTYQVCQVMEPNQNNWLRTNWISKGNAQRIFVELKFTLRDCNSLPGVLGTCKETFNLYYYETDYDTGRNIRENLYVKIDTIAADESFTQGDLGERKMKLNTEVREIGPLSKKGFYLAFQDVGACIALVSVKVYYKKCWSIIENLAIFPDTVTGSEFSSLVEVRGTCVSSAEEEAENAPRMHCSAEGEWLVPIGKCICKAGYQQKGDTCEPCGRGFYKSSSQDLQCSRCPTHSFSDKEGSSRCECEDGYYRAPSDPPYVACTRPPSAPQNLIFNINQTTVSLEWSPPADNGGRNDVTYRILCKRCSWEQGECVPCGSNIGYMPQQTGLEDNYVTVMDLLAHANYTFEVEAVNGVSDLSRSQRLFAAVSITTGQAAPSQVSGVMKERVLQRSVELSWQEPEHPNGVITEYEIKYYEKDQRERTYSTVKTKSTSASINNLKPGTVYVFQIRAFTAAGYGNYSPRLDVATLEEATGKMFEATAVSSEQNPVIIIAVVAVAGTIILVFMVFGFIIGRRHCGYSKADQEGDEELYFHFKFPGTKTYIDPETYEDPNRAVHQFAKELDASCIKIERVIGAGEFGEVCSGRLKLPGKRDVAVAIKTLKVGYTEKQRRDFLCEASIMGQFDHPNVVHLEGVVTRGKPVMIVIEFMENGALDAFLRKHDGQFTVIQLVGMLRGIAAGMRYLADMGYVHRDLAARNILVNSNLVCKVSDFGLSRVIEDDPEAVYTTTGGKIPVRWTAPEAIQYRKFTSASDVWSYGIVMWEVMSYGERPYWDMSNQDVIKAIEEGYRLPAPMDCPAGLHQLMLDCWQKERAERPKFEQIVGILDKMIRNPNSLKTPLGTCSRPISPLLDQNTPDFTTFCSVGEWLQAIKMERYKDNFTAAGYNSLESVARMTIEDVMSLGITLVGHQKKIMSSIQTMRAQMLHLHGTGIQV
# Ephrin type-A receptor 2 (Homo sapiens), sequence (P29317 whole entry): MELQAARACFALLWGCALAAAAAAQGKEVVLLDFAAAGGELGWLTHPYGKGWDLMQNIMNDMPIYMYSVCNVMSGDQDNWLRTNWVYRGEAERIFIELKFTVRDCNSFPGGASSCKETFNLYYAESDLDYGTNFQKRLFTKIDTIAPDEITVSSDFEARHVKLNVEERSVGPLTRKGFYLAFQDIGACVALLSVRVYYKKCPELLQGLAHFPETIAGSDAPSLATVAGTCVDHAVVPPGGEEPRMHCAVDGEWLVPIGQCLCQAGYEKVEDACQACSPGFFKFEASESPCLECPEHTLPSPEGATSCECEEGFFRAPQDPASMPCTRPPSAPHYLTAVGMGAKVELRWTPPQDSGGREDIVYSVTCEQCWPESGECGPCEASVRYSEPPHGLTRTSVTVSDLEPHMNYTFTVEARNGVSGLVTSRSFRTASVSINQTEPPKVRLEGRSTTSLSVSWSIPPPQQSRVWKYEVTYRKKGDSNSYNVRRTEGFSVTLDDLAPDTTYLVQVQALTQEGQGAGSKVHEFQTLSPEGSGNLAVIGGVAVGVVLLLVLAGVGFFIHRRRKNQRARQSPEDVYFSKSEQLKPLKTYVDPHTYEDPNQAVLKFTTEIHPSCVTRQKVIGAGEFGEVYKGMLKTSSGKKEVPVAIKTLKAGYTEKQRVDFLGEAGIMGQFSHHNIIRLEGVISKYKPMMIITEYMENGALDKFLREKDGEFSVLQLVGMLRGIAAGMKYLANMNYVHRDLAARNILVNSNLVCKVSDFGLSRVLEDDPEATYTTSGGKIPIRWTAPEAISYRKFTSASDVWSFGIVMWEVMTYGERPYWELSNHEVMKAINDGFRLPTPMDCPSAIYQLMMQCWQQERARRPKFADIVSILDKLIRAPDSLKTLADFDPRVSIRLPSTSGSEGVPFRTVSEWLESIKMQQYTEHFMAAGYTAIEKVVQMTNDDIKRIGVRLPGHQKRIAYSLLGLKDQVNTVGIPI
# Ephrin type-A receptor 4 (Homo sapiens), sequence (P54764 whole entry): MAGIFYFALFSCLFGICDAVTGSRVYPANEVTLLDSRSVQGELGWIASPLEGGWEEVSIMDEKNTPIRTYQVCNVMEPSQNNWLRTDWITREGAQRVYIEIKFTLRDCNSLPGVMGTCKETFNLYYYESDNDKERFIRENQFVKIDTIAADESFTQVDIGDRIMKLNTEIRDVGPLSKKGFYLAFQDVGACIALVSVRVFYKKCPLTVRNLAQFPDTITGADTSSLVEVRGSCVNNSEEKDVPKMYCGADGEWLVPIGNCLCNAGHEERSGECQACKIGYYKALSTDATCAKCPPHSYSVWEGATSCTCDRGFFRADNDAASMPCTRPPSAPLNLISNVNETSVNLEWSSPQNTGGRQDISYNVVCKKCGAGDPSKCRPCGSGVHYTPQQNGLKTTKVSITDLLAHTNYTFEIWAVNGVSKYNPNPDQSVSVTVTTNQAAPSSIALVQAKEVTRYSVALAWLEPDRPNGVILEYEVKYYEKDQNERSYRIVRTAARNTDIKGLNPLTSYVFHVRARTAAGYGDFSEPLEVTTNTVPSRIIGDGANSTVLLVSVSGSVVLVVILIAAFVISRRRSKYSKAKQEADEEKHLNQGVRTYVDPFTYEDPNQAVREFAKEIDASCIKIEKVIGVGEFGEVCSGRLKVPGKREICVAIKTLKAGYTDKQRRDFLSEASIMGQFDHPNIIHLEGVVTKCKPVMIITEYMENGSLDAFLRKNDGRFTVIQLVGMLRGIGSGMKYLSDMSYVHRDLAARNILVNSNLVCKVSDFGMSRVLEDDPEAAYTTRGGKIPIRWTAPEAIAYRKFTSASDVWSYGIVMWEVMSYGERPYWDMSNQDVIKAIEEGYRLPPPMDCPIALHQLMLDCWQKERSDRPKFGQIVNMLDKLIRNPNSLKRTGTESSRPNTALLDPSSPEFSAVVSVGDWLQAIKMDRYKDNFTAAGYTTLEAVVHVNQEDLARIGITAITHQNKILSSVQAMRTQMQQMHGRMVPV
compound,measurement,setting,value
CC#CC(=O)Nc1cc2c(Nc3ccc(F)c(Cl)c3)ncnc2cn1,residual activity,[1],105%
same,residual activity,[2],102%
same,residual activity,[3],93%
same,residual activity,[4],102%
same,residual activity,[5],105%
same,residual activity,[6],100%
same,residual activity,[7],101%
same,residual activity,[8],113%
same,residual activity,[9],92%
same,residual activity,[10],118%
same,residual activity,[11],91%
same,residual activity,[12],102%
same,residual activity,[13],97%
same,residual activity,[14],96%
same,residual activity,[15],91%
same,residual activity,[16],104%
same,residual activity,[17],93%
same,residual activity,[18],96%
O=C1NC(=O)c2c1c1c3ccccc3[nH]c1c1[nH]c3cc(Br)ccc3c21,residual activity,[1],4%
same,residual activity,[2],100%
same,residual activity,[3],75%
same,residual activity,[4],96%
same,residual activity,[5],86%
same,residual activity,[6],98%
same,residual activity,[7],114%
same,residual activity,[8],93%
same,residual activity,[9],86%
same,residual activity,[10],104%
same,residual activity,[11],92%
same,residual activity,[12],111%
same,residual activity,[13],91%
same,residual activity,[14],99%
same,residual activity,[15],93%
same,residual activity,[16],95%
same,residual activity,[17],88%
same,residual activity,[18],106%
O=c1c2ccccc2[nH]c(=S)n1CCN1CCC(=C(c2ccc(F)cc2)c2ccc(F)cc2)CC1,residual activity,[1],90%
same,residual activity,[2],102%
same,residual activity,[3],96%
same,residual activity,[4],95%
same,residual activity,[5],89%
same,residual activity,[6],116%
same,residual activity,[7],100%
same,residual activity,[8],109%
same,residual activity,[9],96%
same,residual activity,[10],112%
same,residual activity,[11],100%
same,residual activity,[12],110%
same,residual activity,[13],92%
same,residual activity,[14],106%
same,residual activity,[15],92%
same,residual activity,[16],115%
same,residual activity,[17],111%
same,residual activity,[18],90%
CNc1cc2c(Nc3cccc(Br)c3)ncnc2cn1,residual activity,[1],11%
same,residual activity,[2],90%
same,residual activity,[3],86%
same,residual activity,[4],72%
same,residual activity,[5],59%
same,residual activity,[6],94%
same,residual activity,[7],75%
same,residual activity,[8],93%
same,residual activity,[9],78%
same,residual activity,[10],105%
same,residual activity,[11],95%
same,residual activity,[12],103%
same,residual activity,[13],92%
same,residual activity,[14],90%
same,residual activity,[15],54%
same,residual activity,[16],98%
same,residual activity,[17],69%
same,residual activity,[18],93%
